Source: PubChem BioAssay (Tox21)
Where “and” joins values, the source holds several entries; their conditions need not be identical. Equal values may be shown once. Inconclusive results are not listed. Some compounds were tested as several samples or in several runs, with calls that do not always agree. Calls of active or inactive are those of the source. Unless noted, calls come from the whole dose curve; as a rule, active = well fitted curve in the direction sought with a large enough effect in the repeat runs; inconclusive = weak or mixed curves; inactive = no such curve, though single readings can be large; an effect the other way counts as inactive or inconclusive.

Assays:
[1] = Caspase-3/7 induction in CHO-K1 cells by small molecules, qHTS cell viability counter screen (AID 1346979); note: nearly all actives have a fitted effect of over 35% in size; note: potency is the fitted concentration of half-maximal effect
Procedure, shortened: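 To flag cytotoxic compounds, treated CHO-K1 wild-type cells were given CellTiter-Fluor at 16hr and read fluorescently after 1hr at 37C; the caspase-3/7 luminescence was measured in these same wells.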

[2] = Caspase-3/7 induction in CHO-K1 cells by small molecules, qHTS assay (AID 1346980); note: nearly all actives have a fitted effect of over 15% in size; note: potency is the fitted concentration of half-maximal effect
Procedure, shortened: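 Luminescent Caspase-Glo 3/7 read (30min, room temperature) quantified apoptosis induction. Cells were wild-type CHO-K1, treated with compound for 17hr at 37 C and 5% CO2.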

[3] = Caspase-3/7 induction in HepG2 cells by small molecules, qHTS cell viability counter screen (AID 1346981); note: nearly all actives have a fitted effect of over 30% in size; note: potency is the fitted concentration of half-maximal effect
Procedure, shortened: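 Treatment of HepG2 cells with DMSO-delivered compounds ran 16 hr at 37 C following a 5-hr pre-incubation of 2,000 cells/well. CellTiter-Fluor fluorescence, read after 1 hr, served as the viability measure in a qHTS format.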

[4] = target: Nuclear receptor subfamily 1 group I member 2 (Homo sapiens) (UniProt O75469); assay: Human pregnane X receptor (PXR) small molecule agonists, qHTS assay (AID 1346982); note: nearly all actives have a fitted effect of over 35% in size; note: potency is the fitted concentration of half-maximal effect
Procedure, shortened: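 Stable HepG2 line reporting PXR-mediated CYP3A4 expression via luciferase. Treatment: 24 hr with compounds in DMSO at 37 C. Detection: ONE-Glo luminescence.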

[5] = target: Acetylcholinesterase (Homo sapiens) (UniProt P22303); assay: Acetylcholinesterase (AChE) small molecule antagonists: colormetric cell-based qHTS assay (AID 1347395; calls by dose curve; note: nearly all actives have a fitted effect of over 30% in size; note: potency is the fitted concentration of half-maximal effect)
Procedure, shortened: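 Neuroblastoma line SH-SY5Y supplied the enzyme; cells were preincubated with compound for 30 min at 37 C and 5% CO2. Acetylthiocholine with DTNB was then added for 90 min at 37 C, and thiocholine was measured by colour.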

[6] = target: Acetylcholinesterase (Homo sapiens) (UniProt P22303); assay: Acetylcholinesterase (AChE) small molecule antagonists: enzyme-based qHTS assay (AID 1347397; calls by dose curve; note: nearly all actives have a fitted effect of over 55% in size; note: potency is the fitted concentration of half-maximal effect); details: Potency: AChE enzyme activity inhibition
Procedure, shortened: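 Colorimetric DTNB readout of acetylthiocholine hydrolysis, 10 min at room temperature, after 30 min room-temperature exposure of 50 mU/mL recombinant human enzyme to compound; DMSO vehicle control.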

[7] = target: Acetylcholinesterase (Homo sapiens) (UniProt P22303); assay: Acetylcholinesterase (AChE) small molecule antagonists: fluorescence cell-based qHTS assay (AID 1347398; calls by dose curve; note: nearly all actives have a fitted effect of over 50% in size; note: potency is the fitted concentration of half-maximal effect); details: Potency: AChE activity
Procedure, shortened: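 Cellular AChE activity read as thiocholine from acetylthiocholine hydrolysis, detected by Thiolite Green fluorescence at 490/520 nm after 40 min at room temperature. Compounds were pre-incubated 30 min at 37 C on adherent SH-SY5Y cells.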

[8] = Caspase-3/7 induction in HepG2 cells by small molecules, qHTS assay (AID 1346978); note: nearly all actives have a fitted effect of over 15% in size; note: potency is the fitted concentration of half-maximal effect
Procedure, shortened: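 Caspase-3/7 induction was measured by Caspase-Glo 3/7 luminescence (30 min, room temperature) after a 17 hr compound exposure of wild-type HepG2 cells seeded at 2,000 per well and pre-incubated 5 hr.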

[9] = target: Nuclear receptor subfamily 1 group I member 2 (Homo sapiens) (UniProt O75469); assay: CYP3A4 induction through human pregnane X receptor (PXR) by small molecules, qHTS assay (AID 1346984); note: nearly all actives have a fitted effect of over 40% in size
Procedure, shortened: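 After 24 h at 37C with compound, DPX-2 cells (HepG2, co-transfected PXR response element and CYP3A4 promoter-luciferase) got 3uM final P450-Glo Luciferin-IPA for 3 h; One-Glo luminescence followed.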

[10] = target: Nuclear receptor subfamily 1 group I member 2 (Homo sapiens) (UniProt O75469); assay: Human pregnane X receptor (PXR) activation by small molecules, qHTS assay (AID 1346985); note: nearly all actives have a fitted effect of over 40% in size
Procedure, shortened: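 DPX-2 cells (HepG2 co-transfected with a PXR response element and a CYP3A4-promoter luciferase construct) were seeded at 2,000 per well, rested 5 hr at 37C, then exposed to DMSO-dissolved compounds for 24 hr. Activation was read as luciferase luminescence.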

Measured: Potency

Sequence of Nuclear receptor subfamily 1 group I member 2 (Homo sapiens) (O75469 whole entry, looked up): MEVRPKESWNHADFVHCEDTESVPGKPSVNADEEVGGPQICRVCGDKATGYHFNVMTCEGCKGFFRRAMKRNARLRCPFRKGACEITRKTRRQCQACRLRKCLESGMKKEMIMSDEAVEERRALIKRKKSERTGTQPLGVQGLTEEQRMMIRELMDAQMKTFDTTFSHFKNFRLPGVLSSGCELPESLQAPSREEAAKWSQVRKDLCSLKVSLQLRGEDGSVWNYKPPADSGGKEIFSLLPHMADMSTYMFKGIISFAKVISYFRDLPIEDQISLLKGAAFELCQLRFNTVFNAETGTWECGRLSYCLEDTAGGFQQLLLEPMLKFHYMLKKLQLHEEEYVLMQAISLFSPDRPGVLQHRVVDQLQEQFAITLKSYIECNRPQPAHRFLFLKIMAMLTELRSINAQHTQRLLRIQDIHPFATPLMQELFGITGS
Sequence of Acetylcholinesterase (Homo sapiens) (P22303 whole entry, looked up): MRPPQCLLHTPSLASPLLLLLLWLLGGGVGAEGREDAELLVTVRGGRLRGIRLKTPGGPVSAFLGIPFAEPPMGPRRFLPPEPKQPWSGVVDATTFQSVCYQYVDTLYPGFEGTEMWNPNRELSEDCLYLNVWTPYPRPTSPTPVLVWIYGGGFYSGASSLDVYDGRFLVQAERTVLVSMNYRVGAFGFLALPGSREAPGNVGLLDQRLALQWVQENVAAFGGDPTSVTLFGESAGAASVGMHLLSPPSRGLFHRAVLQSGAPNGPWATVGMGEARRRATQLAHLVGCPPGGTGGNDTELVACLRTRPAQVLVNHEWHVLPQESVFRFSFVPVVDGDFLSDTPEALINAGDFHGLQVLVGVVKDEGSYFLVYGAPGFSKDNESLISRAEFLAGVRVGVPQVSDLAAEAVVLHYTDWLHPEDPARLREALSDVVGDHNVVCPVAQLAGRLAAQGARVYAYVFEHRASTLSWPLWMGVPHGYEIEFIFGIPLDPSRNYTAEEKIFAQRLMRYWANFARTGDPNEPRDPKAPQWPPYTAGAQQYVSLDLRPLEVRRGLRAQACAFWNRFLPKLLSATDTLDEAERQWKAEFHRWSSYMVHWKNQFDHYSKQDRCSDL

CCC[CH2][Sn]([CH2]CCC)([CH2]CCC)[O]C(=O)c1ccccc1
active: [1] 0.77 µM | [2] 1.93 µM | [3] 4.86 µM | [4] 0.486 µM
inactive: [5] | [6] | [7]

CC(=O)c1cc(C(C)(C)C)cc2c1CCC2(C)C
inactive: [1] | [2] | [3] | [4] | [5] | [6] | [7]

COc1cccc2c1C(=O)c1c(O)c3c(c(O)c1C2=O)C[C@@](O)(C(=O)CO)CC3OC1CC(N2CCOC(OC)C2)C(O)C(C)O1 (some centres undefined)
inactive: [4]
active: [1] 9.44 µM | [2] 0.168 µM | [3] 16.8 µM | [5] 12.3 µM | [7] 11 µM

Cc1cc(C(C)(C)c2cc(C)c(O)c(C)c2)cc(C)c1O
inactive: [2] | [5] | [6] | [7]
active: [1] 59.1 µM | [3] 52.7 µM | [4] 33.2 µM

CC(C)CC(C)Nc1ccc(Nc2ccccc2)cc1 (centres undefined)
active: [1] 60.1 µM | [3] 67.4 µM | [4] 12 µM
inactive: [2] | [5] | [6]

N#Cc1c(-c2ccc(Cl)cc2)[nH]c(C(F)(F)F)c1Br
active: [1] 1.54 µM | [3] 27.3 µM | [4] 2.17 µM
inactive: [2] | [5] | [6] | [7]

N#Cc1ccc(O)cc1
inactive: [1] | [2] | [3] | [4] | [5] | [6] | [7]

CC(C)C1CCC(Cc2ccc(Cl)cc2)C1(O)Cn1cncn1 (centres undefined)
inactive: [6] | [7]
active: [8] 67.9 µM | [3] 60.5 µM | [4] 21.5 µM

CC(O)C#N (centres undefined)
inactive: [1] | [2] | [3] | [4] | [5] | [6] | [7]

CCOP(=S)(OCC)SCS(=O)(=O)CC
inactive: [1] | [2] | [3] | [4]
active: [5] 1.59 µM | [6] 7.1 µM | [7] 2.52 µM

Oc1c(Cl)c(Cl)cc(Cl)c1Cl
inactive: [8] | [3] | [5] | [6] | [7]

Fc1cccc(Cl)c1CCl
inactive: [1] | [2] | [3] | [4] | [5] | [7]

Clc1ccc(C(c2ccccc2Cl)C(Cl)(Cl)Cl)cc1 (centres undefined)
34.6 µM (active) and inactive: [4]
inactive: [8] | [3] | [6] | [7]

CCN(CC)C(=S)[S-].CCN(CC)C(=S)[S-].[Zn+2]
active: [8] 1.08 µM | [3] 27.1 µM
inactive: [5] | [6] | [7]

CC1(c2ccc(Oc3ccccc3)cc2)OC(=O)N(Nc2ccccc2)C1=O (centres undefined)
active: [1] 6.9 µM | [3] 27.5 µM | [4] 21.8 µM
inactive: [2] | [5] | [6] | [7]

Clc1ccc(-c2ccc(Cl)c(Cl)c2Cl)c(Cl)c1Cl
inactive: [1] | [2] | [3] | [5] | [6] | [7]

O=C1c2ccccc2C(=O)C1C(=O)C(c1ccccc1)c1ccc(Cl)cc1 (centres undefined)
active: [1] 15.4 µM | [3] 30.6 µM | [4] 19.3 µM
inactive: [2] | [7]

CC(C)CC(C)(c1ccc(O)cc1)c1ccc(O)cc1
inactive: [2] | [5] | [7]
active: [1] 61.3 µM and 61.1 µM | [3] 68.7 µM and 61.1 µM | [4] 8.65 µM and 13.7 µM

Oc1ccc(I)cc1
inactive: [1] | [2] | [3] | [4] | [5] | [7]

CC(C)OS(C)(=O)=O
inactive: [1] | [2] | [3] | [5] | [6] | [7]

CC(=O)[O-].[Tl+]
active: [1] 43.5 µM
inactive: [3]

Cc1cc(N=Nc2ccccc2C)ccc1N
inactive: [2] | [5] | [6] | [7]
active: [3] 3.86 µM and 686 nM | [4] 24.3 µM and 30.6 µM

O=c1[nH]c2ccccc2n1CCCN1CCC(n2c(=O)[nH]c3cc(Cl)ccc32)CC1
inactive: [2]

COC12CC[C@@]3(C[C@@H]1C(C)(O)C(C)(C)C)[C@H]1Cc4ccc(O)c5c4[C@@]3(CCN1CC1CC1)[C@H]2O5 (some centres undefined)
inactive: [6] | [7]
active: [1] 43 µM | [3] 68.1 µM | [4] 3.04 µM

CC(C)(C)C(O)/C(=C\c1ccc(Cl)cc1Cl)n1cncn1 (centres undefined)
active: [3] 83 µM | [4] 41.6 µM
inactive: [2] | [6]

c1ccc(Nc2ccc3ccccc3c2)cc1
inactive: [2] | [5] | [7]
active: [1] 54.5 µM | [4] 30.5 µM and 21.7 µM

c1ccc2cc3c(cc2c1)-c1cccc2cccc-3c12
inactive: [2] | [3] | [5] | [6] | [7]

CC(C)(c1ccc(O)c(-c2ccccc2)c1)c1ccc(O)c(-c2ccccc2)c1
inactive: [7]
active: [1] 43.3 µM | [3] 61.1 µM | [4] 24.3 µM | [6] 17.8 µM

C=CC(=O)N(C)C
inactive: [2] | [3] | [4] | [6] | [7]

C[C@H]1CC[C@@H]2[C@@H](C)[C@H]3[C@H](C[C@H]4[C@@H]5CC=C6CC(O[C@@H]7O[C@H](CO)[C@H](O)[C@H](O[C@@H]8O[C@H](CO)[C@@H](O)[C@H](O)[C@H]8O)[C@H]7O[C@H]7O[C@@H](C)[C@H](O)[C@@H](O)[C@H]7O)CC[C@]6(C)[C@H]5CC[C@]34C)N2C1 (some centres undefined)
active: [3] 31.6 µM | [5] 26 µM | [7] 2.92 µM
inactive: [2] | [9] | [10] | [6]

O=C(Nc1ccc2[nH]ccc2c1)c1cc2cc(F)ccc2n1Cc1cccc(F)c1
active: [1] 30.6 µM | [3] 61.1 µM | [4] 24.3 µM
inactive: [5] | [6] | [7]
